Several values for one entry are separate records, joined by “and”; a condition that tells them apart may be missing. Identical values can stand only once. The panel holds about 83,000 compounds, 20% with a hit somewhere; the sample as a whole holds those more often.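 For each line, cells grew in 96-well plates with the test compound present at a single concentration for 48 hours.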 Activity calls are given as the source filed them. Rule for the calls: active = growth percent below 10; inactive = the rest.
How the values were obtained:
Test in all cases: NCI-60 one-dose screen, 48 h (100 = growth as untreated, 0 = no growth, -100 = all killed)
Settings in all cases: 10 µM unless noted
DU-145 prostate = system: DU-145 prostate
K-562 leukemia = system: K-562 leukemia
MALME-3M melanoma = system: MALME-3M melanoma
MDA-MB-231 breast = system: MDA-MB-231 breast
RXF 393 renal = system: RXF 393 renal
SF-268 CNS = system: SF-268 CNS
SF-295 CNS = system: SF-295 CNS
SF-539 CNS = system: SF-539 CNS
UACC-257 melanoma = system: UACC-257 melanoma
M14 melanoma = system: M14 melanoma

Compound	growth (DU-145 prostate)	growth (K-562 leukemia)	growth (MALME-3M melanoma)	growth (MDA-MB-231 breast)	growth (RXF 393 renal)	growth (SF-268 CNS)	growth (SF-295 CNS)	growth (SF-539 CNS)	growth (UACC-257 melanoma)	growth (M14 melanoma)
O=C(/C=C/C=C/c1ccc2c(c1)OCO2)N1CCCCC1	119% (inactive) and 110% (inactive)	90.5% (inactive) and 70.7% (inactive)	108% (inactive) and 214% (inactive)	98.6% (inactive) and 98% (inactive)	105% (inactive) and 110% (inactive)	114% (inactive) and 99.2% (inactive)	85.4% (inactive) and 107% (inactive)	109% (inactive) and 101% (inactive)	114% (inactive) and 106% (inactive)	109% (inactive) and 99.5% (inactive)
CC1=CC(=O)c2cccc(NC3=NCCO3)c21	108% (inactive)	82.4% (inactive)	93.4% (inactive)	102% (inactive)	117% (inactive)	100% (inactive)	95.1% (inactive)	95.7% (inactive)	94.2% (inactive)	97.1% (inactive)
Nc1nc(=S)c2[nH]cnc2[nH]1	21.3% (inactive) and 21% (inactive)	9.77% (active) and -2.79% (active)	21.6% (inactive) and 35.7% (inactive)	32.9% (inactive) and 29.4% (inactive)	5.3% (active) and -2.73% (active)	17.8% (inactive) and 26.3% (inactive)	25.6% (inactive) and 19% (inactive)	7.88% (active)	41.4% (inactive) and 24.2% (inactive)	5.54% (active)
O=[N+]([O-])c1ccc(NC2CCCCC2)nc1	96.7% (inactive) and 119% (inactive)	108% (inactive) and 104% (inactive)	118% (inactive)	95.4% (inactive) and 114% (inactive)	126% (inactive) and 103% (inactive)	110% (inactive) and 112% (inactive)	103% (inactive) and 102% (inactive)	99.6% (inactive) and 110% (inactive)	107% (inactive) and 106% (inactive)	105% (inactive) and 109% (inactive)
O=C(O)c1cc(=O)[nH]c(=O)[nH]1	116% (inactive) and 104% (inactive)	106% (inactive) and 115% (inactive)	89.1% (inactive) and 116% (inactive)	97.2% (inactive) and 96.3% (inactive)	118% (inactive)	112% (inactive) and 100% (inactive)	101% (inactive) and 124% (inactive)	104% (inactive) and 80.5% (inactive)	103% (inactive)	102% (inactive) and 111% (inactive)
COc1ccc(/C=N/NC(N)=S)cc1	110% (inactive)	106% (inactive)	94.4% (inactive)	101% (inactive)	95.8% (inactive)	104% (inactive)	106% (inactive)	103% (inactive)	102% (inactive)	96.3% (inactive)
CC(C)(C)OC(=O)CC1(O)CCCCC1	112% (inactive)	114% (inactive)	117% (inactive)	95.8% (inactive)	108% (inactive)	104% (inactive)	100% (inactive)	108% (inactive)	109% (inactive)	108% (inactive)
CCOC(C)=N	118% (inactive)	102% (inactive)	177% (inactive)	106% (inactive)	114% (inactive)	106% (inactive)	121% (inactive)	106% (inactive)	104% (inactive)	97.5% (inactive)
CCNCc1ccccc1	104% (inactive)	96.3% (inactive)	101% (inactive)	110% (inactive)	118% (inactive)	104% (inactive)	105% (inactive)	102% (inactive)	102% (inactive)	109% (inactive)
CN(C)C(=N)N=C(N)N	120% (inactive)	130% (inactive)	116% (inactive) and 269% (inactive)	95.8% (inactive) and 114% (inactive)	101% (inactive) and -7.3% (active)	99.9% (inactive) and 103% (inactive)	113% (inactive) and 178% (inactive)	98.5% (inactive) and 109% (inactive)	108% (inactive) and -0.171% (active)	99.2% (inactive) and 101% (inactive)
O=C1Cc2ccccc2C(=O)N1	112% (inactive)	46.9% (inactive)	104% (inactive)	44.1% (inactive)	99.1% (inactive)	97% (inactive)	102% (inactive)	103% (inactive)	89.4% (inactive)	95.3% (inactive)
COc1cc2oc3cc(=O)cc4oc(-c5ccccc5)cc(c2c2c1CCC(c1ccccc1)O2)c43 (stereo not given)	79.7% (inactive)	42.1% (inactive)	117% (inactive)	75.8% (inactive)	78.6% (inactive)	85.1% (inactive)	70.5% (inactive)	78.7% (inactive)	99.9% (inactive)	88.2% (inactive)
O=[N+]([O-])c1ccc(N/N=C/C2CCCCCC2)c([N+](=O)[O-])c1	92% (inactive)	83.4% (inactive)	98% (inactive)	81.8% (inactive)	98% (inactive)	87.4% (inactive)	98.1% (inactive)	99.8% (inactive)	96.5% (inactive)	85.1% (inactive)
CC1(C)CC(=O)NC1=O	109% (inactive)	94.8% (inactive)	102% (inactive)	106% (inactive)	97.7% (inactive)	100% (inactive)	108% (inactive)	93.5% (inactive)	101% (inactive)	95% (inactive)
N#CC(=S)Nc1ccc(Cl)c(Cl)c1	18.6% (inactive)	16.1% (inactive)	-13.4% (active)	-4.8% (active)	13% (inactive)	11% (inactive)	-0.242% (active)	8.61% (active)	-6.42% (active)	26.1% (inactive)
COc1cc(NCCCCCNC(C)C)c2ncccc2c1	111% (inactive)	91.1% (inactive) and 104% (inactive)	99.6% (inactive) and 125% (inactive)	89% (inactive) and 93.1% (inactive)	90.9% (inactive) and 92.6% (inactive)	93.5% (inactive)	104% (inactive) and 102% (inactive)	91.9% (inactive) and 78.1% (inactive)	113% (inactive) and 80.2% (inactive)	96.9% (inactive) and 90.2% (inactive)
Cc1c(Cl)cc(Cl)c(N)c1Cl	121% (inactive)	106% (inactive)	109% (inactive)	98.9% (inactive)	108% (inactive)	104% (inactive)	102% (inactive)	96.4% (inactive)	106% (inactive)	105% (inactive)
C(=N\OCCc1ccccc1)/c1ccccn1	111% (inactive) and 106% (inactive)	115% (inactive)	153% (inactive) and 95.9% (inactive)	124% (inactive) and 112% (inactive)	116% (inactive) and 119% (inactive)	107% (inactive) and 105% (inactive)	96.6% (inactive)	104% (inactive) and 93.6% (inactive)	109% (inactive) and 104% (inactive)	115% (inactive) and 117% (inactive)
Nc1ccccc1SC(CC(=O)c1ccccc1)c1cccc([N+](=O)[O-])c1 (stereo not given)	113% (inactive) and 85.5% (inactive)	61% (inactive) and 7.1% (active)	123% (inactive) and 86.7% (inactive)	86.4% (inactive) and 99.6% (inactive)	104% (inactive) and 94.7% (inactive)	101% (inactive) and 83.9% (inactive)	83.1% (inactive) and 92.3% (inactive)	99.6% (inactive) and 105% (inactive)	95% (inactive) and 87.7% (inactive)	114% (inactive) and 89.9% (inactive)
COc1ccc(/C=N/Nc2nc3ccccc3s2)cc1	105% (inactive)	93.2% (inactive)	44.2% (inactive)	86% (inactive)	97.5% (inactive)	106% (inactive)	97.1% (inactive)	94% (inactive)	103% (inactive)	87.7% (inactive)
O=C1c2ccccc2C(c2ccccc2)C1c1ccccc1 (stereo not given)	104% (inactive)	77.2% (inactive)	99.5% (inactive)	89.1% (inactive)	102% (inactive)	97.9% (inactive)	94.8% (inactive)	101% (inactive)	96.3% (inactive)	97.7% (inactive)
CCNC1=CC(=O)c2ncccc2C1=O	-92.9% (active)	21.2% (inactive)	-84.6% (active)	51.2% (inactive)	99% (inactive)	58.3% (inactive)	-71.1% (active)	-59.3% (active)	-13.5% (active)	-87.4% (active)

Reference: PubChem BioAssay (NCI)
